ELG1 repair inh: inhibitors of ELG1-dependent DNA repair in HEK293T cells; HEK293T ELG1-luciferase reporter, luminescence, 16 h; DNA damage induced by 5-fluorouridine; Potency, µM (titrated, usually from 46.1 µM), usual class: inhibitors; 2.3% of 330,000 active; AID 504467; note: nearly all actives have a fitted effect of over 55% in size
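Luminescence from the luciferase reporter, measured 30 min after ONE-Glo reagent at room temperature, was the read-out. Beforehand, 2,000 cells per well were exposed for 16 hr at 37 °C to 5-fluorouridine together with compound or vehicle.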
Rango complex inh: prevents formation of the Rango-importin beta complex. Q14974. Rango CFP/YFP FRET sensor + importin beta, 45 min. Potency, µM (doses to about 92.2 µM). 0.031% of 340,000 active; calls by dose curve; note: nearly all actives have a fitted effect of over 15% in size
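FRET biosensor Rango (snurportin 1 IBB between N-terminal EYFP and C-terminal Cerulean), 50 nM in PBS/1 mM DTT/0.02% Tween-20/0.1% BSA, preincubated 5 min RT with compound; 0.125 microM importin beta added, 45 min RT, CFP/YFP FRET ratio read.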
Rango release inh: prevents RanGTP from dissociating the Rango-importin beta complex; 0.071% of 340,000 active; O95149+P62826; Biochemical FRET Rango-importin beta, RanGTP-induced dissociation; AID 540253; Potency, µM (highest dose often 46.1 µM); calls by dose curve; note: nearly all actives have a fitted effect of over 45% in size
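FRET read at 45 min, room temperature: inhibitors block the CFP/YFP signal rise when RanGTP (0.6 uM Ran, 2 mM GTP, 0.2 uM RCC1) frees Rango (0.1 uM) from importin beta (0.25 uM). Pre-read after 5 min compound exposure flags interference.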
PKM2 act: PKM2 (human) enzyme activation. P14618. 0.34% of 260,000 active. purified PKM2, Kinase-Glo ATP luminescence, activation; response scale: 0% is enzyme alone, no compound. Potency, µM (titrated, usually from 57.5 µM), usual class: activators; note: nearly all actives have a fitted effect of over 55% in size
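hPK-M2, >95% pure; 0.1 mM ADP / 0.5 mM PEP final; imidazole pH7.2 buffer w/ 7 mM MgCl2, 50 mM KCl; 1 h RT; Kinase-Glo lum. Intermediate enzyme activity for dual inhibitor/activator qHTS.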
Tb PGK inh: blocks T. brucei phosphoglycerate kinase. P07378. PGK/GAPDH coupled, Kinase-Glo luminescence, 60 min. Potency, µM (highest dose often 57.5 µM), hits mostly inhibitors. 0.043% of 380,000 active; note: nearly all actives have a fitted effect of over 60% in size
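Luminescent ATP detection (Kinase-Glo Plus) follows a 60-minute room-temperature incubation, with wells lacking PGK as controls. Buffer: 100 mM TEA (pH 7.6), 5 mM MgCl2, 0.01% Tween-20. Coupling enzyme GAPDH (100 nM final) supplies unstable 1,3-BPG in-well.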
Tb PFK inh: blocks T. brucei phosphofructokinase. 0.17% of 330,000 active. Potency, µM (series often up to 57.5 µM), hits mostly inhibitors. T. brucei PFK, ADP-Glo luminescence. O15648; note: nearly all actives have a fitted effect of over 60% in size
Target sequence (O15648 whole entry, looked up): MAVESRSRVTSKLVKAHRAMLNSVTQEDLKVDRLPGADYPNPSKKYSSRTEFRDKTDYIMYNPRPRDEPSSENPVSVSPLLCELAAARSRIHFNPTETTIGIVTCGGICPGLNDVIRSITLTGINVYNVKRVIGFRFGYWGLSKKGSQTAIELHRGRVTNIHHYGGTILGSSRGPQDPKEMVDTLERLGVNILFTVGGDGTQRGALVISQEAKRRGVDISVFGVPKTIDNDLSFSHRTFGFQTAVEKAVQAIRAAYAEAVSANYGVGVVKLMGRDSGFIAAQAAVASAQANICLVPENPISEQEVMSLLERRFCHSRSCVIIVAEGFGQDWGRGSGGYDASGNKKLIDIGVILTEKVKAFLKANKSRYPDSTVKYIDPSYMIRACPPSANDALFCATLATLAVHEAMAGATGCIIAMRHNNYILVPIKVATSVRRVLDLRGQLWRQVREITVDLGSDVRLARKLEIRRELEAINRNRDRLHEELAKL
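ADP-Glo luminescence quantified ADP after 45 min at room temperature, with 1.25 nM T. brucei PFK, 0.1 mM ATP and 0.5 mM fructose-6-phosphate in pH 8.0 TEA buffer. qHTS titrations up to 57 µM; curves classified by quality.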
Hits are given with their value. A selection: hits, their analogues and other compounds. The true share with any hit is near 2.4%. Unless noted, calls come from the whole dose curve; as a rule, active = well fitted curve in the direction sought with a large enough effect; inconclusive = small, poorly fitted or top-dose-only effect, or another doubt; inactive = no such curve, though single readings can be large; an effect the other way counts as inactive or inconclusive.

`Cn1nc(C(=O)Nc2ccc(-n3cnnn3)cc2)c2ccccc2c1=O` gave ELG1 repair inh inconclusive, Rango complex inh inactive, Rango release inh inactive, Tb PGK inh inactive and Tb PFK inh inactive.
COc1cccc(Nc2nc(CN3CCOCC3)nc3sc4c(c23)CCCC4)c1 was read as ELG1 repair inh 10µM, Rango complex inh inactive, Rango release inh inactive, PKM2 act inactive, Tb PGK inh inactive and Tb PFK inh inactive.
`CCCCCCc1cc2cc(-c3nnc(-c4ccccc4OC)o3)c(=O)oc2cc1O` gave ELG1 repair inh 7.31µM, Rango complex inh inconclusive, Rango release inh inconclusive, PKM2 act inactive, Tb PGK inh inconclusive and Tb PFK inh inactive.
Cc1ccc(CNC(=O)c2cc3c(C)nc4ccccc4c3o2)cc1 was read as ELG1 repair inh 15µM, Rango complex inh inactive, Rango release inh inactive, PKM2 act inactive, Tb PGK inh inactive and Tb PFK inh inactive.
Screening C/C(=N\N1CCN(Cc2ccc(Cl)cc2)CC1)c1ccc([N+](=O)[O-])cc1 returned ELG1 repair inh 16µM, Rango complex inh inactive, Rango release inh inactive, PKM2 act inactive, Tb PGK inh inactive and Tb PFK inh inactive.
`COc1ccc([N+](=O)[O-])cc1NC(=O)C(C)N(C)Cc1ccc(Br)cc1` (stereo not drawn) gave ELG1 repair inh 20.6µM, Rango complex inh inactive, Rango release inh inactive, PKM2 act inactive, Tb PGK inh inactive and Tb PFK inh inactive.
`C=C(C(=O)c1ccccc1)C(C(=C)C(=O)c1ccccc1)c1ccc(OC)cc1` gave ELG1 repair inh 16.4µM, Rango complex inh inactive, Rango release inh inactive, PKM2 act inactive, Tb PGK inh inactive and Tb PFK inh inactive.
For CCC(=O)NC(c1ccc([N+](=O)[O-])cc1)c1c(O)ccc2ccccc12 (stereo not drawn) the results were ELG1 repair inh inactive, Rango complex inh inactive, Rango release inh inactive, PKM2 act inactive, Tb PGK inh inactive and Tb PFK inh inactive.
Screening Cc1cc(C)n2nc(SCC(=O)N3CC(C)CC(C)C3)nc2n1 (stereo not drawn) returned ELG1 repair inh inactive, Rango complex inh inactive, Rango release inh inactive, Tb PGK inh inactive and Tb PFK inh inactive.
Screening N#Cc1c(Cl)nsc1NC(=O)c1ccccc1 returned ELG1 repair inh 2.9µM, Rango complex inh inconclusive, Rango release inh inactive, PKM2 act inactive, Tb PGK inh inactive and Tb PFK inh inactive.
Screening Cc1cc(C)n(-c2nc(Nc3ccccc3C)nc(-n3nc(C)cc3C)n2)n1 returned ELG1 repair inh inconclusive, PKM2 act inactive and Tb PFK inh inactive.
N/C(COc1ncn(-c2ccccc2)n1)=N\S(=O)(=O)c1ccc(Cl)cc1Cl was read as ELG1 repair inh 16µM, Rango complex inh inactive, Rango release inh inactive, PKM2 act inactive, Tb PGK inh inactive and Tb PFK inh inactive.
For O=C(NCCS(=O)(=O)N1CCN(c2ccc(F)cc2)CC1)c1cc(=O)c2ccccc2o1 the results were Tb PGK inh inactive.
`COCCNC(=O)c1cc(S(=O)(=O)N2CCC3(CC2)OCCO3)ccc1F` gave Tb PGK inh inactive.
CCN(CC)CCCC(C)n1c(-c2ccccc2)nc2c(NCCOC)nc(C)nc21 (stereo not drawn) was read as PKM2 act inactive.
For NNC(=O)C(=O)/C=C1\NC2(CCCC2)Cc2ccccc21 the results were ELG1 repair inh inconclusive, Rango complex inh inactive, Rango release inh inactive, PKM2 act inactive, Tb PGK inh inactive and Tb PFK inh inactive.
O=C(Nc1ccc(Cl)cc1)N1CCN(c2ccc3nnc(-c4ccc(F)cc4)n3n2)CC1 was read as ELG1 repair inh 4.6µM, Rango complex inh inactive, Rango release inh inactive, PKM2 act inactive, Tb PGK inh inactive and Tb PFK inh inactive.
Screening Cc1ccc(Cl)cc1NC(=O)CCc1c(C)nc2c3cccnc3nn2c1C returned Tb PGK inh inactive.
For CCN1CCN(c2nc3ccccc3nc2C(C#N)C(=O)OCc2ccccc2)CC1 (stereo not drawn) the results were ELG1 repair inh 18µM, Rango complex inh inconclusive, Rango release inh inconclusive, PKM2 act inactive, Tb PGK inh inactive and Tb PFK inh inactive.
For N#CCC(=O)N/N=C\c1cc(Br)ccc1OC/C=C/c1ccccc1 the results were ELG1 repair inh inconclusive, Rango complex inh inactive, Rango release inh inactive, PKM2 act inactive, Tb PGK inh inactive and Tb PFK inh inactive.
Screening O=[N+]([O-])c1cc(/C=N\Nc2nccs2)ccc1O returned ELG1 repair inh inactive, PKM2 act inactive and Tb PFK inh 9.5µM.
For C/C=C\C=C/C(=O)Nc1cccc(C2=NOC3(C2)C[C@@H](C(N)=O)N(C(=O)CCCCC)C3)c1 (stereo partly drawn) the results were ELG1 repair inh inactive, Rango complex inh inconclusive, Rango release inh inactive, PKM2 act inconclusive, Tb PGK inh inactive and Tb PFK inh inactive.
For O=C(COC(=O)Cc1ccc(Cl)cc1)NC1CCCC1 the results were ELG1 repair inh inactive, Rango complex inh inactive, Rango release inh inactive, Tb PGK inh inactive and Tb PFK inh inactive.
For O=C(c1ccc(S(=O)(=O)Cc2ccccc2F)c([N+](=O)[O-])c1)N1CCCC1 the results were ELG1 repair inh inactive, Rango complex inh inactive, Rango release inh inactive, PKM2 act inactive, Tb PGK inh inactive and Tb PFK inh inactive.
Screening C[C@@H]1COC(=O)[C@H](NC(=O)OCC2c3ccccc3-c3ccccc32)C/C=C\C[C@@H](CC(=O)N(CCO)Cc2ccccc2)C(=O)N1 returned ELG1 repair inh inactive, Rango complex inh inactive, Rango release inh inactive, Tb PGK inh inactive and Tb PFK inh inactive.
For COc1ccc(C)cc1NC(=O)CN1CCN(C/C=C/c2ccccc2)CC1 the results were ELG1 repair inh 21µM, Rango complex inh inactive, Rango release inh inactive, PKM2 act inactive, Tb PGK inh inactive and Tb PFK inh inactive.
CCN(CC)S(=O)(=O)c1cccc(C(=O)NCCc2ccccc2)c1 was read as Rango complex inh inactive, Rango release inh inactive and Tb PGK inh inactive.
Screening CN(C=O)c1cc([N+](=O)[O-])ccc1OCc1ccccc1 returned Rango complex inh inactive, Rango release inh inactive and Tb PGK inh inactive.
Cc1nn(Cc2ccc(F)cc2)c(C)c1NC(=O)c1noc2c1CCCCC2 was read as ELG1 repair inh 18µM, Rango complex inh inconclusive, Rango release inh inactive, PKM2 act inactive, Tb PGK inh inactive and Tb PFK inh inactive.
